Five compounds from PubChem BioAssay can be followed below.

Assay [1] is described as follows: yeast TOR pathway RPL19A-GFP modulators, primary screen, cell-based, S. cerevisiae, multiplex flow cytometry (AID 1862; in the data active means percent of DMSO control GFP below about 86%;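 further: lower values mimic rapamycin by blocking the RPL19A rise seen in DMSO cells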). Particulars: S. cerevisiae RPL19A-GFP strain, flow cytometry fluorescence, 3 h; at 10 µM; stronger effect = lower value.
Assay [2] can be described thus: modulators of MEP2-GFP levels in yeast, primary screen, S. cerevisiae, multiplex flow cytometry (AID 1867;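 active means GFP response, as percent of the DMSO control, above the screen-wide mean plus 3 SD, about 139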;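 further: median GFP channel fluorescence of barcode-gated MEP2-GFP cells measured by flow cytometry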). Conditions: S. cerevisiae MEP2-GFP strain, 3 h, at 10 µM, stronger effect = higher value, 100% means same as DMSO wells.
Assay [3] is described as follows: modulators of CIT2-GFP expression in yeast, primary screen, S. cerevisiae, GFP fusion, multiplex flow cytometry (AID 1870;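 active means percent response above a set limit, the screen-wide mean plus 3 SD, cut at about 130% in these data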;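 further: barcoded CIT2-GFP strain pooled with four other GFP strains with rapamycin as positive control; median GFP fluorescence per well over plate mean of DMSO wells so 100% = DMSO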). Conditions: 3 h, at 10 µM, stronger effect = higher value.
The nature of assay [4]: modulators of LAP4-GFP expression in yeast, primary screen, S. cerevisiae, multiplex flow cytometry (AID 1873;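 active means GFP signal, as percent of the solvent control, above the screen mean plus 3 SD, about 149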). Particulars: 3 h, at 10 µM, stronger effect = higher value.
Assay [5] is described as follows: modulators of AGP1-GFP expression in yeast TOR pathway, primary screen, cell-based, multiplex flow cytometry, S. cerevisiae (AID 1887;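 active means GFP signal above the screen-wide mean plus 3 SD, that is over about 124.5% of the solvent control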;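 further: AGP1-GFP fusion strain of S. cerevisiae within a five-strain barcoded multiplex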). Conditions: 3 h, at 10 µM, stronger effect = higher value.
Assay [6] is described as follows: inhibitors of CD8+ T cell-vesicle binding, pilot screen, LFA-1/ICAM-1 modulator project, MLPCN validation set, flow cytometry (AID 2523;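 active means response below a set limit, under 55% cells CD8-positive and vesicle-bound, and CD8 cells' 90th-percentile brightness under 279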;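 on vesicle binding response: mean PE anti-B7-1 fluorescence of CD8+ cells relative to row control; 100% = QL9-loaded vesicles with DMSO vehicle in the same plate row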). Conditions: 2C mouse CD8+ T cells, at 7 µM, stronger effect = lower value; double positive events: measured here: CD8+/vesicle+ event percentage.
Assay [7] concerns the target Integrin beta-1 (Homo sapiens) + Integrin alpha-4 (Homo sapiens) (UniProt P13612+P05556). Kind of assay: inhibition of HUTS-21 binding to VLA-4, pilot screen, VLA-4 allosteric modulator project, U937 cells, HUTS-21 mAb, flow cytometry, validation set (AID 2674;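 active means inhibition above 50%, about 3 SD of the validation set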;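 further: antibody binding induced by the VLA-4 ligand LDV present at three times its Kd; 0% = LDV ligand with antibody and no compound and 100% = antibody without LDV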). Particulars: HUTS-21 LIBS mAb binding, at 6.7 µM, stronger effect = higher value, binding induced by LDV ligand.
Assay [8] can be described thus: superoxide lowering in aged yeast cells, pilot screen, validation compound set (AID 2706;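 active means superoxide response below 65% of plate, a cut near 3 SD across the whole screen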;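 further: yeast exposed to compound for one week at 30 degrees C before staining; 100% = mean of all compound wells on the same plate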). Particulars: S. cerevisiae aging, superoxide DHE fluorescence; at 10 µM, stronger effect = lower value.
The target in assay [9] is Beta-adrenergic receptor kinase 1 (Homo sapiens) (UniProt P25098). Kind of assay: GRK2 binders displacing RNA aptamer, biochemical, validation, human GRK2, bead flow cytometry (AID 488806;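 active means aptamer binding inhibition above 30%, about 3 SD of noise from non-fluorescent compounds; inactive means inhibition at or below 30%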). Particulars: bead-bound GRK2, FAM-aptamer displacement, at 10 µM, stronger effect = higher value.
Assay [10] deals with AP-2 complex subunit beta (Homo sapiens) (UniProt P63010). Kind of assay: inhibitors of arrestin peptide binding to AP2, pilot screen, biochemical, validation set, GST-AP2 beads, flow cytometry (AID 504541;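 active means inhibition above 54%, about 3 SD of non-fluorescent compounds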;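 further: AP2 carries R879A mutation and is captured from E. coli lysate; bead-bound FITC arrestin peptide fluorescence measuring arrestin peptide binding to AP2; 0% = DMSO wells and 100% = excess unlabeled arrestin peptide control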). Particulars: FITC arrestin peptide, at 10 µM, stronger effect = higher value, AP2 beta2 appendage fragment, R879A mutant.
The nature of assay [11]: yeast V-ATPase proton transport modulators, S. cerevisiae, pHLuorin, HTS validation (AID 504600; in the data active means response above about 15%;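 further: plate controls were DMSO for no effect and reference compound for full effect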). Conditions: S. cerevisiae pHLuorin cytosolic pH, at 10 µM, stronger effect = higher value.
Assay [12] relates to anti-desmoglein-3 scFv antibody binding to human DSG3. Kind of assay: inhibitors of anti-DSG3 scFv binding to DSG3, pilot screen, biochemical, validation compound set, bead-based, flow cytometry (AID 588368;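 active means binding below the plate cutoff, the plate median minus 3 SD, with a reading above zero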;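 further: signal is the median channel fluorescence of bead-bound GFP antibody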). Conditions: Protein G beads, DSG3-Fc, scFv-GFP binding, at 10 µM, stronger effect = lower value.
Assay [13] in a line: inhibitors of fungal efflux pumps CDR1, CDR2, MDR1, pilot screen, validation compound set, multiplex, phenotypic (AID 588506;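 active means efflux inhibition above 0.42, the validation set average plus 4 SD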;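 further: Nile Red retained in cells so higher fluorescence means more efflux inhibition; 0 = negative control wells and 1 = enniatin B 25 µM full block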). Conditions: S. cerevisiae pump-expressing triplex, Nile Red efflux flow cytometry; at 10 µM; stronger effect = higher value; the pumps come from Candida albicans.
For assay [14], the target named is ATP-binding cassette sub-family B member 6 (Homo sapiens) (UniProt Q9NP58). Put plainly: ABCB6 transporter inhibitors, pilot screen, K562-ABCB6 cells, flow cytometry, validation set (AID 588550).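 Further: 0% = DMSO wells and 100% = benzethonium chloride 70 µM positive control.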 Conditions: K562-ABCB6 porphyrin accumulation, 1 h, at 10 µM, stronger effect = higher value.
Assay [15] can be described thus: promoters of myeloid differentiation in arrested cells, primary screen, cell-based, GFP/MAC1 double positive, flow cytometry, validation set (AID 588685;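 active means differentiation response of at least 50%, scaled between solvent and reference control, from cells with both markers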;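 further: compound exposure lasts four days before antibody staining and flow analysis; 0% = DMSO wells and 100% = 5 µM fulvestrant positive control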). Particulars: ER-HoxA9 marrow cells, stronger effect = higher value, normalized: vehicle 0, fulvestrant 100.

Structures are written as SMILES. Inconclusive results are not listed. Active and inactive are the calls of the source.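 How the source made its calls, unless noted: active means inhibition above the screen-wide mean plus 3 SD, about 51%; inactive means the rest.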

Chain of AP-2 complex subunit beta (Homo sapiens) (P63010 whole entry, looked up, the tested form may be a part, one chain of several): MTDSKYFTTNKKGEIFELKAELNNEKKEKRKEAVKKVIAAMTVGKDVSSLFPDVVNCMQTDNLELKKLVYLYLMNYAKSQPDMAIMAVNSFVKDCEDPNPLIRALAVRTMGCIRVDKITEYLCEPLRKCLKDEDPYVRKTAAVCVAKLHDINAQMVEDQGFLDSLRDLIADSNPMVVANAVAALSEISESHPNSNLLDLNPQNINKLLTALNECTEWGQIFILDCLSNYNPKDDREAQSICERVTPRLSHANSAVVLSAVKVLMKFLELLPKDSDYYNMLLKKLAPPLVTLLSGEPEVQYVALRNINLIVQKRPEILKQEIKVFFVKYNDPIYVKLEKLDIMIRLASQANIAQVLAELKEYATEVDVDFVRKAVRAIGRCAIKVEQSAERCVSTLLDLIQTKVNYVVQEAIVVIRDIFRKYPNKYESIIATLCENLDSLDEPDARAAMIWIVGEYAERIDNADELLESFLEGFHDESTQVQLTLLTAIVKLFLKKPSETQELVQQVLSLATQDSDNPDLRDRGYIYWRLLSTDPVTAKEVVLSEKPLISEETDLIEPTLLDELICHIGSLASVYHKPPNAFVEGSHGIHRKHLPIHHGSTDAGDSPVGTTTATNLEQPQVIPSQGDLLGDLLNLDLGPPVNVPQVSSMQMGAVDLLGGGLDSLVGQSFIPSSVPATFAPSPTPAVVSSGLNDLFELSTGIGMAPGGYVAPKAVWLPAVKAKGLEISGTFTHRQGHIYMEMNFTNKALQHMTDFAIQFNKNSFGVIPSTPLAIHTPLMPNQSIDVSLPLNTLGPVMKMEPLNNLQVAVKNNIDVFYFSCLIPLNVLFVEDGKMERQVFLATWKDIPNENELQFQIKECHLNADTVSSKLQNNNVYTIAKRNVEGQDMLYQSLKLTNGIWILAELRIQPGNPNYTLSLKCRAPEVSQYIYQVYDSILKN
Chain of Beta-adrenergic receptor kinase 1 (Homo sapiens) (P25098 whole entry, looked up): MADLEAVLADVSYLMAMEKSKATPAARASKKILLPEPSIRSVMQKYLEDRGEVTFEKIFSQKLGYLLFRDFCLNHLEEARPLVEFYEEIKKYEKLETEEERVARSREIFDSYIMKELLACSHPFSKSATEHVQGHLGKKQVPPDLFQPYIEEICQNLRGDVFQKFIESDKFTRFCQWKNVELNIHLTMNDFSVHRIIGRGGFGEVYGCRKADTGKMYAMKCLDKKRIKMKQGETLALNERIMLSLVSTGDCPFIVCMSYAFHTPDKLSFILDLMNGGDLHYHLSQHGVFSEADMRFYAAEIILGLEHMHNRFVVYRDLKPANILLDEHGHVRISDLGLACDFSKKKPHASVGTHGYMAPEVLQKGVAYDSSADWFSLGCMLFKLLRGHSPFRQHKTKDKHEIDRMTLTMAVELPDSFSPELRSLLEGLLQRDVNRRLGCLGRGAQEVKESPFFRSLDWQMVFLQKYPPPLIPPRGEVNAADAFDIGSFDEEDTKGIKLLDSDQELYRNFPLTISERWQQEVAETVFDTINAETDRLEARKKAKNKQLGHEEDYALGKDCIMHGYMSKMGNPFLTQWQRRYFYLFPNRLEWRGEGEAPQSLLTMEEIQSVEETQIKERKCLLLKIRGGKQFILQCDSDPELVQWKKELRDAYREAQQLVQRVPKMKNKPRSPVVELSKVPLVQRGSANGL
Chain of Integrin beta-1 (Homo sapiens) + Integrin alpha-4 (Homo sapiens) (P05556 whole entry, looked up): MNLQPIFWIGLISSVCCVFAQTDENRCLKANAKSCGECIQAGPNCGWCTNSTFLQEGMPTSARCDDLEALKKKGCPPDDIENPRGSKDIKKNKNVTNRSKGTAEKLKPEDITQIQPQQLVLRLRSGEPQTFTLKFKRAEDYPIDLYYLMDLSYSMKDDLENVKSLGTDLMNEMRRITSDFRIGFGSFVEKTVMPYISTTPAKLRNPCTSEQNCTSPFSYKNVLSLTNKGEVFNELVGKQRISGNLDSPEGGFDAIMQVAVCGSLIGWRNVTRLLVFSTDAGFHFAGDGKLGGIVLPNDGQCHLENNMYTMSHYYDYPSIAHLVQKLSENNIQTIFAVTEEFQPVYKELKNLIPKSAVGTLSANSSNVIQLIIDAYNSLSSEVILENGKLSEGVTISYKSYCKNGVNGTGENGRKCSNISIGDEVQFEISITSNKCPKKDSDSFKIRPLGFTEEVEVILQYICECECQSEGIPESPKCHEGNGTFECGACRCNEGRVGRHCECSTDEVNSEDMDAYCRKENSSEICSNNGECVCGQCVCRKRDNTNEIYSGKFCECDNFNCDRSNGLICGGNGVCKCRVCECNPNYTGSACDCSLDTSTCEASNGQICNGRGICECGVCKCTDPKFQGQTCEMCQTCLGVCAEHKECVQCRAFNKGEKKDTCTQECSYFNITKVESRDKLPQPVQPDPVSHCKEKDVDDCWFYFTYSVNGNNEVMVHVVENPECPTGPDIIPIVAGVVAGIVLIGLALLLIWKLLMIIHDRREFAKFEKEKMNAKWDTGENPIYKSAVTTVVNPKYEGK
Chain of Integrin beta-1 (Homo sapiens) + Integrin alpha-4 (Homo sapiens) (P13612 whole entry, looked up): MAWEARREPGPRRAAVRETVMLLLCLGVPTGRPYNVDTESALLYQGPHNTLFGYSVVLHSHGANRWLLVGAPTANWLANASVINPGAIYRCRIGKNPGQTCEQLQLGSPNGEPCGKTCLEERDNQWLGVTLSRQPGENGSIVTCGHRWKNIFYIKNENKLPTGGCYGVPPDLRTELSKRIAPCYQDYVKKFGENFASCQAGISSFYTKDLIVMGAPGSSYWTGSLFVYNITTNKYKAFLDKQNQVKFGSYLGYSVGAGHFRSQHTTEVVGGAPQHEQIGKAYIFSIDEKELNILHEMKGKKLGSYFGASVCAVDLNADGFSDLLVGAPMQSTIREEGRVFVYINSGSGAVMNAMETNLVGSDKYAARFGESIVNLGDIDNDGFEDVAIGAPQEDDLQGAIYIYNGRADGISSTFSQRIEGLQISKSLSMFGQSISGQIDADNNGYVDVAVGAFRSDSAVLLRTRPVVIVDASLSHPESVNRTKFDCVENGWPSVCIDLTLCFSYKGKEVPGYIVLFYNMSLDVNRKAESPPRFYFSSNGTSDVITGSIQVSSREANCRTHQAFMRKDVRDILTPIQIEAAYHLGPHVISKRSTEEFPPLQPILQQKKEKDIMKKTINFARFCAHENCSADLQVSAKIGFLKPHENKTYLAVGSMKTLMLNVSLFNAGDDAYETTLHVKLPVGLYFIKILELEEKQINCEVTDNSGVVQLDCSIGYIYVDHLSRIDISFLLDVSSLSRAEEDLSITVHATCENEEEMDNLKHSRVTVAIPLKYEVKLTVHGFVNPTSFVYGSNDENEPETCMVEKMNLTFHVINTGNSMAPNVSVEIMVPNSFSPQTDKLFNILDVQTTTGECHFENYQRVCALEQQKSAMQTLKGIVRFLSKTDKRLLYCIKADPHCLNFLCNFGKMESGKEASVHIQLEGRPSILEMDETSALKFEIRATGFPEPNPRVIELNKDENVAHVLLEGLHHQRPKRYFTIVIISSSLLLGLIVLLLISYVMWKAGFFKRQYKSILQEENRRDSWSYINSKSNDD
Chain of ATP-binding cassette sub-family B member 6 (Homo sapiens) (Q9NP58 whole entry, looked up): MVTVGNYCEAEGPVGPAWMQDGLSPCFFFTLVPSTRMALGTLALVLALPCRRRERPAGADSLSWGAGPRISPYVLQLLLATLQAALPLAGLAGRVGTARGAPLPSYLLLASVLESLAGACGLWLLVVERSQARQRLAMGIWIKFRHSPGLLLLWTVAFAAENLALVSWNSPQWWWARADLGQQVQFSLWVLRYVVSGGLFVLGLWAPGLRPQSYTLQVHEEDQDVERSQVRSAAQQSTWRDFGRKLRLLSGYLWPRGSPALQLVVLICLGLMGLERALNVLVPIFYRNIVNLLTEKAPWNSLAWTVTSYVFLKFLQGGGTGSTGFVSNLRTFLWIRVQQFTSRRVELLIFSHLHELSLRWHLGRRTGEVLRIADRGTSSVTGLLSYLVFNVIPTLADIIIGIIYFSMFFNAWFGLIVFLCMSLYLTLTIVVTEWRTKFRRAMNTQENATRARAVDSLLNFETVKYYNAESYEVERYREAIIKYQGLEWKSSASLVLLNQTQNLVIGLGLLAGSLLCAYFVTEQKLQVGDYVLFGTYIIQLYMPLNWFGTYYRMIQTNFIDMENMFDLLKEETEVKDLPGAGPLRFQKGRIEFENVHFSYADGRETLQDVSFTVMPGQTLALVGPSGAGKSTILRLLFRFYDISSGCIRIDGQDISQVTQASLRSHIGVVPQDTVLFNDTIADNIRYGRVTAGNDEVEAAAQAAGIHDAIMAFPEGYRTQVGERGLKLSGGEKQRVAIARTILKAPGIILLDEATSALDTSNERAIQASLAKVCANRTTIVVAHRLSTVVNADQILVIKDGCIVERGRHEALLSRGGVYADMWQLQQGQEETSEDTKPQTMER

In the case of `Clc1ccccc1CN1CCc2sccc2C1`, in assay [1], the percent of DMSO control GFP was 100% (inactive). The GFP response vs DMSO in assay [2] is 104% (inactive); in [4], 118% (inactive). For the same compound, in assay [3], the percent response of DMSO control is 99.6% (inactive). Moreover, in [5], the GFP response, % of DMSO was 119% (inactive). Moreover, the double positive events in [6] is 64.6%. In addition, the vesicle binding response in assay [6] is 233% (inactive). Besides, the figures for the inhibition in assay [7], in [10] and in assay [14] were 6.55% (inactive), 59.3% (active) and 0% (inactive), respectively. Also, the superoxide response (% of plate) in assay [8] was 87.2% (inactive). Also, in assay [9], the aptamer binding inhibition is -1% (inactive). Moreover, in [11], the response was 0.39% (inactive). In addition, in assay [12], the binding (% of control) is 102% (inactive). In assay [13], the efflux inhibition (fraction of control) is 0 (inactive). Also, the differentiation response in assay [15] is -4.99% (inactive).

Regarding `CC(=O)NCCCCCCNC(C)=O`, the percent of DMSO control GFP in [1] was 106% (inactive). For the same compound, the GFP response vs DMSO was 92.8% (inactive) in [2] and 90.3% (inactive) in assay [4]. The percent response of DMSO control in assay [3] was 110% (inactive). Moreover, in assay [5], the GFP response, % of DMSO was 106% (inactive). This compound had a double positive events in assay [6] of 55.5%. Besides, in [6], the vesicle binding response was 198% (inactive). The inhibition in assay [7] is 4.42% (inactive); in [10] it was -11.9% (inactive); in [14], 5% (inactive). Also, the superoxide response (% of plate) in [8] was 85.1% (inactive). In addition, the aptamer binding inhibition in [9] is -1% (inactive). Besides, the response in assay [11] was 6% (inactive). For the same compound, in [12], the binding (% of control) was 94.1% (inactive). In addition, the efflux inhibition (fraction of control) in assay [13] is -0.31 (inactive). Further, the differentiation response in assay [15] is -22.8% (inactive).

`NC(=O)c1c(-c2ccccc2)oc2ccc(O)cc12`: the percent of DMSO control GFP in [1] was 100% (inactive). Further, the GFP response vs DMSO in assay [2] was 97.9% (inactive); in assay [4] it was 100% (inactive). Moreover, in assay [3], the percent response of DMSO control is 90% (inactive). Also, the GFP response, % of DMSO in assay [5] is 98.5% (inactive). Also, the double positive events in [6] turned out to be 66.7%. Moreover, the vesicle binding response in assay [6] is 260% (inactive). Besides, the inhibition in assay [7] is 14.7% (inactive); in [10], -7.96% (inactive); in assay [14] it was 10% (inactive). The superoxide response (% of plate) in assay [8] is 90.9% (inactive). Besides, in assay [9], the aptamer binding inhibition was 0% (inactive). Further, the response in assay [11] was -1.1% (inactive). For the same compound, the binding (% of control) in [12] was 102% (inactive). Besides, the efflux inhibition (fraction of control) in assay [13] is -0.09 (inactive). Besides, the differentiation response in [15] was -13.1% (inactive).

Take `Cc1ccc2c(c1)c1c3n2CCCNC3CCC1` (stereo not given): in assay [1], the percent of DMSO control GFP was 103% (inactive). Besides, the GFP response vs DMSO in [2] was 106% (inactive); in [4], 95.4% (inactive). The percent response of DMSO control in assay [3] is 107% (inactive). Besides, the GFP response, % of DMSO in assay [5] is 94% (inactive). The double positive events in assay [6] came to 63.9%. Also, the vesicle binding response in assay [6] was 229% (inactive). Further, the values for the inhibition in assay [7], in [10] and in assay [14] were 10% (inactive), -3% (inactive) and 9% (inactive), respectively. Also, the superoxide response (% of plate) in [8] is 85.7% (inactive). Also, the aptamer binding inhibition in [9] is -4% (inactive). For the same compound, in assay [11], the response is 3.62% (inactive). Further, the binding (% of control) in [12] is 111% (inactive). For the same compound, the efflux inhibition (fraction of control) in assay [13] is -0.05 (inactive). Also, in assay [15], the differentiation response was -3.43% (inactive).

Take `Cc1ccc2c(c1)OC(=O)CC2c1ccccc1` (stereo not given): the percent of DMSO control GFP in [1] was 100% (inactive). Moreover, the GFP response vs DMSO in assay [2] is 104% (inactive); in [4], 102% (inactive). The percent response of DMSO control in [3] was 96.9% (inactive). Further, the GFP response, % of DMSO in assay [5] is 99.6% (inactive). The double positive events in [6] came out at 58%. In addition, the vesicle binding response in assay [6] was 168% (inactive). Moreover, the inhibition in assay [7] is 12.8% (inactive); in assay [10], 31.1% (inactive); in [14], 0% (inactive). In addition, the superoxide response (% of plate) in [8] was 111% (inactive). The aptamer binding inhibition in assay [9] is 5% (inactive). Besides, the response in assay [11] was -9.91% (inactive). In addition, the binding (% of control) in [12] is 95.6% (inactive). In addition, the efflux inhibition (fraction of control) in assay [13] is 0.06 (inactive). The differentiation response in assay [15] is -11.5% (inactive).
